Reference: PubChem BioAssay AID1159580 (chemical genetic matrix, 2015)
Values joined by “and” are separate entries in the source; they are usually repeats but may differ in a detail not shown here. Equal entries are not always repeated. Out of some 5,500 compounds screened, about 2,000 (36%) were called active. About 18% were inconclusive and are not listed. Cut-off read from the data, not from the text of the source: active = normalized growth mostly below about 0.91 (no sharp cut-off); inconclusive = no clear call, values can overlap the other calls; inactive = mostly above about 0.92. Some of the results follow.

Experiment: chemical genetic growth profiling, strain panel (AID 1159580);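 note: tested at 20 µM; growth read once vehicle control cultures reached saturation at 30 °C; 1 = growth at the plate median or of vehicle wells; lower values mean less growth of the strain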
Settings: growth OD

Measured: normalized growth

COc1cc(Cc2cnc(N)nc2N)cc(OC)c1OC
inactive: S. cerevisiae deletion strains, locus YJR075W, strain HOC1, active compounds read low 1.01 | S. cerevisiae deletion strains, locus YKL009W, strain mrt4, active compounds read low 1.04 | S. cerevisiae deletion strains, locus YKL068W, active compounds read low 0.986 | S. cerevisiae deletion strains, locus YKL085W, strain MDH1 (second series), active compounds read low 1.03 | S. cerevisiae deletion strains, locus YKL085W, strain MDH1, active compounds read low 1.03 | S. cerevisiae deletion strains, locus YKL160W, strain elf1, active compounds read low 1.01 | S. cerevisiae deletion strains, locus YKL190W, strain CNB1, active compounds read low 1.01 | S. cerevisiae deletion strains, locus YKR001C, strain vps1, active compounds read low 0.989 | S. cerevisiae deletion strains, locus YKR026C, strain gcn3, active compounds read low 1 | S. cerevisiae deletion strains, locus YKR091W, strain srl3, active compounds read low 1.01 | S. cerevisiae deletion strains, locus YLL001W, strain dnm1, active compounds read low 0.993 | S. cerevisiae deletion strains, locus YLL026W, active compounds read low 1.01 | S. cerevisiae deletion strains, locus YLL041C, strain sdh2, active compounds read low 1.01 | S. cerevisiae deletion strains, locus YLR027C, strain aat2, active compounds read low 1.01 | S. cerevisiae deletion strains, locus YLR039C, strain RIC1, active compounds read low 1.03 | S. cerevisiae deletion strains, locus YLR058C, strain SHM2, active compounds read low 1 | S. cerevisiae deletion strains, locus YLR102C, strain apc9, active compounds read low 0.994 | S. cerevisiae deletion strains, locus YLR113W, strain HOG1, active compounds read low 0.994 | S. cerevisiae deletion strains, locus YLR221C, strain rsa3, active compounds read low 0.998 | S. cerevisiae deletion strains, locus YLR258W, strain gsy2, active compounds read low 1.02 | S. cerevisiae deletion strains, locus YLR262C, strain YPT6 (second series), active compounds read low 1.01 | S. cerevisiae deletion strains, locus YLR262C, strain YPT6, active compounds read low 1.03 | S. cerevisiae deletion strains, locus YLR268W, strain sec22, active compounds read low 0.978 | S. cerevisiae deletion strains, locus YLR320W, strain mms22, active compounds read low 1.02 | S. cerevisiae deletion strains, locus YLR330W, strain CHS5, active compounds read low 1 | S. cerevisiae deletion strains, locus YLR342W, strain FKS1 (second series), active compounds read low 0.992 | S. cerevisiae deletion strains, locus YLR342W, strain FKS1, active compounds read low 1 | S. cerevisiae deletion strains, locus YLR357W, strain rsc2, active compounds read low 0.998 | S. cerevisiae deletion strains, locus YLR370C, strain arc18, active compounds read low 1.01 | S. cerevisiae deletion strains, locus YLR371W, strain rom2, active compounds read low 0.991 | S. cerevisiae deletion strains, locus YLR384C, strain iki3, active compounds read low 1.02 | S. cerevisiae deletion strains, locus YLR418C, strain cdc73, active compounds read low 0.961 | S. cerevisiae deletion strains, locus YML016C, strain PPZ1, active compounds read low 0.994 | S. cerevisiae deletion strains, locus YML032C, strain rad52, active compounds read low 0.981 | S. cerevisiae deletion strains, locus YML120C, strain ndi1, active compounds read low 1.02 | S. cerevisiae deletion strains, locus YML124C, strain tub3, active compounds read low 0.991 | S. cerevisiae deletion strains, locus YMR058W, strain fet3, active compounds read low 1 | S. cerevisiae deletion strains, locus YMR078C, strain ctf18, active compounds read low 0.987 | S. cerevisiae deletion strains, locus YMR125W, strain sto1, active compounds read low 1.04 | S. cerevisiae deletion strains, locus YMR129W, active compounds read low 1.01 | S. cerevisiae deletion strains, locus YMR205C, strain PFK2, active compounds read low 1.03 | S. cerevisiae deletion strains, locus YMR223W, strain ubp8, active compounds read low 1.01 | S. cerevisiae deletion strains, locus YMR231W, strain pep5, active compounds read low 1.02 | S. cerevisiae deletion strains, locus YMR263W, strain SAP30, active compounds read low 1 | S. cerevisiae deletion strains, locus YMR307W, strain GAS1, active compounds read low 1.03 and 1 | S. cerevisiae deletion strains, locus YNL067W, strain RPL9B, active compounds read low 1 | S. cerevisiae deletion strains, locus YNL071W, strain lat1, active compounds read low 1.01 | S. cerevisiae deletion strains, locus YNL128W, strain TEP1, active compounds read low 0.998 | S. cerevisiae deletion strains, locus YNL153C, strain GIM3, active compounds read low 0.991 | S. cerevisiae deletion strains, locus YNL175C, strain NOP13, active compounds read low 0.937 | S. cerevisiae deletion strains, locus YNL183C, strain NPR1, active compounds read low 0.934 | S. cerevisiae deletion strains, locus YNL197C, strain WHI3, active compounds read low 0.956 | S. cerevisiae deletion strains, locus YNL209W, strain ssb2, active compounds read low 1.01 | S. cerevisiae deletion strains, locus YNL224C, strain SQS1, active compounds read low 0.981 | S. cerevisiae deletion strains, locus YNL233W, strain BNI4, active compounds read low 1.01 | S. cerevisiae deletion strains, locus YNL248C, strain rpa49, active compounds read low 1.02 | S. cerevisiae deletion strains, locus YNL250W, strain rad50, active compounds read low 0.988 | S. cerevisiae deletion strains, locus YNL271C, strain bni1, active compounds read low 0.985 | S. cerevisiae deletion strains, locus YNL298W, strain CLA4, active compounds read low 0.985 | S. cerevisiae deletion strains, locus YNL307C, strain MCK1, active compounds read low 0.994 | S. cerevisiae deletion strains, locus YNL322C, strain KRE1 (second series), active compounds read low 1.03 | S. cerevisiae deletion strains, locus YNL322C, strain KRE1, active compounds read low 1 and 0.976 | S. cerevisiae deletion strains, locus YNR049C, strain mso1, active compounds read low 1.01 | S. cerevisiae deletion strains, locus YNR052C, strain pop2, active compounds read low 0.986 | S. cerevisiae deletion strains, locus YOL006C, strain TOP1, active compounds read low 0.954 | S. cerevisiae deletion strains, locus YOL012C, strain htz1 0.78 | S. cerevisiae deletion strains, locus YOL147C, strain pex11, active compounds read low 0.996 | S. cerevisiae deletion strains, locus YOR001W, strain rrp6, active compounds read low 1.01 | S. cerevisiae deletion strains, locus YOR061W, strain CKA2, active compounds read low 1 | S. cerevisiae deletion strains, locus YOR069W, strain VPS5, active compounds read low 0.993 | S. cerevisiae deletion strains, locus YOR070C, strain gyp1, active compounds read low 1.01 | S. cerevisiae deletion strains, locus YOR080W, strain dia2, active compounds read low 1.03 | S. cerevisiae deletion strains, locus YOR083W, strain WHI5 (second series), active compounds read low 0.975 | S. cerevisiae deletion strains, locus YOR083W, strain WHI5, active compounds read low 0.999 | S. cerevisiae deletion strains, locus YOR106W, strain vam3, active compounds read low 1.01 | S. cerevisiae deletion strains, locus YOR136W, strain idh2, active compounds read low 0.992 | S. cerevisiae deletion strains, locus YOR144C, strain elg1, active compounds read low 0.989 | S. cerevisiae deletion strains, locus YOR184W, strain ser1, active compounds read low 0.991 | S. cerevisiae deletion strains, locus YOR231W, strain MKK1, active compounds read low 0.993 | S. cerevisiae deletion strains, locus YOR265W, strain rbl2, active compounds read low 1.01 | S. cerevisiae deletion strains, locus YOR270C, strain vph1, active compounds read low 1 | S. cerevisiae deletion strains, locus YOR290C, strain snf2, active compounds read low 1.03 | S. cerevisiae deletion strains, locus YOR316C, strain cot1, active compounds read low 0.994 | S. cerevisiae deletion strains, locus YPL051W, strain arl3, active compounds read low 1 | S. cerevisiae deletion strains, locus YPL055C, strain LGE1, active compounds read low 1.05 and 1.01 | S. cerevisiae deletion strains, locus YPL078C, strain atp4, active compounds read low 1.01 | S. cerevisiae deletion strains, locus YPL106C, strain sse1, active compounds read low 1.04 | S. cerevisiae deletion strains, locus YPL240C, strain hsp82, active compounds read low 1.01 | S. cerevisiae deletion strains, locus YPL241C, strain CIN2, active compounds read low 1 | S. cerevisiae deletion strains, locus YPL256C, strain CLN2, active compounds read low 0.982 | S. cerevisiae deletion strains, locus YPR119W, strain clb2, active compounds read low 0.986 | S. cerevisiae deletion strains, locus YPR141C, strain kar3, active compounds read low 0.987 | S. cerevisiae deletion strains, locus YPR163C, strain tif3, active compounds read low 0.988 | S. cerevisiae deletion strains, locus YPR167C, strain met16, active compounds read low 0.985 | S. cerevisiae deletion strains, strain wtn01, active compounds read low 0.977 | S. cerevisiae strains, strain wild type, active compounds read low 1.01
